Shown are actives, neighbours in structure and some others; about 4.5% of the full set was active somewhere.
tim10-1 inh – growth inhibitors of tim10-1 mutant yeast, primary screen, luminescence, uHTS; S. cerevisiae tim10-1 ts strain growth, BacTiter-Glo, 24 h; actives 2.2% (n = 330,000); inhibition, % at 20 µM; AID 463190, 2010;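 active means inhibition of at least 40%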;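 further: mutant grown at 25 °C; 0% = DMSO wells with yeast and 100% = wells holding no yeast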
TIM10 inh – growth inhibitors of isogenic TIM10 control yeast, primary screen, counter-screen for tim10-1 yeast inhibitor project, luminescence, uHTS. S. cerevisiae TIM10 strain growth, BacTiter-Glo luminescence, 24 h. inhibition, % at 10 µM. actives 1.4% (n = 330,000);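 active means inhibition of 40% or more at the single tested concentration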;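 further: wild-type TIM10 isogenic control strain grown at permissive 25 °C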
tim23-1 inh – growth inhibitors of tim23-1 mutant yeast, primary screen, luminescence, uHTS; S. cerevisiae tim23-1 growth, BacTiter-Glo luminescence, 24 h; actives 1.3% (n = 330,000); inhibition, % at 20 µM;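 active means growth inhibition of the mutant yeast at or above 50%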;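 further: temperature-sensitive mutant grown at 25 °C; plate controls were DMSO-treated mutant yeast for no effect and medium wells lacking yeast for full effect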
SKKanGAS inh – S. pyogenes SKKanGAS growth inhibitors in kanamycin, primary screen, streptokinase expression inhibitor project, SKKanGAS strain, BacTiter-Glo luminescence; 6 h; AID 1662, 2009; actives 1.3% (n = 300,000); inhibition, % at 7.5 µM;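 active means mean replicate score, as percent of positive control median, at least 50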;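 further: strain carries kanamycin resistance gene driven by streptokinase promoter and grows in 40 µg/ml kanamycin; loss of luminescence reflects streptokinase promoter inhibition or plain growth inhibition; 0% = median of DMSO wells and 100% = positive control at its reference dose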
NALP3 yeast inh – NALP3 inflammasome inhibitors in reconstituted yeast, primary screen, luminescence, uHTS; Yeast reconstituted NLRP3/ASC/caspase-1, beta-gal luminescence, 24 h; inhibition, % at 10 µM; actives 0.39% (n = 330,000); AID 2825, 2010;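 active means inhibition of 50% or more; inactive means inhibition below 50%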;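 further: plate controls were induced DMSO wells for no effect and uninduced yeast grown without galactose for full effect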
PfHsp90 yeast 2 – growth inhibition of PfHsp90-expressing yeast, primary screen, antimalarial PfHsp90 inhibitor project, S. cerevisiae, BacTiter-Glo luminescence, single point, set 2 | BacTiter-Glo ATP, 48 h; yeast lacking PDR1 and PDR3 efflux regulators | inhibition, % at 9.4 µM | actives 0.32% (n = 310,000) | AID 504621, 2011;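 active means every replicate shows inhibition above about 80%, whatever the replicate mean, limit read from the data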;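 further: 0% = DMSO neutral controls and 100% = 20 µM radicicol positive controls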
Numbers without * were called inactive; x = not tested or not shown.

SMILES | tim10-1 inh | TIM10 inh | tim23-1 inh | SKKanGAS inh | NALP3 yeast inh | PfHsp90 yeast 2
CC(=O)OC1(C)CC(C)C(=O)C(C(O)CC2CC(=O)NC(=O)C2)C1 (configuration not stated) | x | x | x | x | x | 105*
CC(C(=O)c1ccc(Cl)cc1Cl)n1cncn1 (configuration not stated) | 20 | 0 | 0 | -4 | 10 | 1
CCOc1cc(C=O)ccc1O | 5 | -5 | 12 | x | -1 | -3
CCCCCCC(=O)c1c(O)n(-c2ccc(OC)cc2)c(=O)[nH]c1=O (tested in a mixture with another compound) | -3 | -2 | -1 | -1 | -1 | 2
CCC1CN1P(=O)(Oc1ccc(Cl)cc1)N1CC1CC (configuration not stated) | x | x | x | x | x | 0
C=CCn1c(O)c(C(CC)=Nc2ccc(NC(C)=O)cc2)c(=O)[nH]c1=O | 8 | 37 | 13 | -2 | 12 | 5
C=CCn1c(O)c(C(C)=Nc2ccc(N(CC)CC)cc2)c(=O)[nH]c1=O | 18 | 20 | 3 | 76* | -3 | -2
COc1cccc(Oc2coc3cc(OC(=O)N(C)C)ccc3c2=O)c1 | 17 | 4 | 11 | -1 | 26 | -7
CCN(CC)C(=O)c1ccc(NC(=O)CN2CCc3cc(OC)c(OC)cc3C2)cc1 | 13 | -11 | -7 | -5 | 18 | 8
C=CCn1c(O)c(C(CC)=Nc2ccc(N(CC)CC)cc2)c(=O)[nH]c1=O | 4 | 7 | 0 | 101* | 29 | x
Cn1c(O)c(C(=Nc2ccc(F)cc2)c2ccccc2Cl)c(=O)n(C)c1=O | -12 | -4 | 22 | -4 | 20 | 106*
CC1=CC2OC3CC4OC(=O)C=CC=CC(=O)OCCC(C)C(O)C(=O)OCC2(CC1O)C4(C)C31CO1 (configuration not stated) | x | x | x | x | x | -44
Cn1ncc(Cl)c1C(=O)N1CCC2(CC1)OCCO2 | 1 | 1 | 0 | 51* | 12 | 16
CCOC(=O)c1c(NC(=O)c2c(N)n(CCCOC)c3nc4ccccc4nc23)sc2c1CCCC2 | 10 | 12 | 11 | 56* | 27 | -1
COc1cc(C=C2C(=O)NC(=O)NC2=O)ccc1OCc1ccc([N+](=O)[O-])cc1 | x | x | x | x | x | 6
CCOC(=O)C1(c2ccccc2)CCN(CCc2ccc(NC(=O)CCC(=O)O)cc2)CC1 | x | x | x | x | x | -13
CCCCCn1c(=O)c(C(=O)Nc2ncccc2C)c(O)c2ccccc21 | -21 | -15 | -5 | 101* | 25 | 29
CC(=O)OC1C(=O)OCC23CCC4(C)OC4C2OC2CC(OC(=O)C=CC=CC(=O)OCCC1C)C3(C)C21CO1 (configuration not stated) | x | x | x | x | x | 131*
O=C(N/N=C/c1c(O)n(CCc2ccccc2)c(=O)[nH]c1=O)c1ccncc1 | x | x | x | 23 | x | 18
C[C@H]1CC[C@@]2(C)[C@@H](CC[C@@H]3[C@@H]2CC[C@]2(C)[C@@H](O)CC[C@@H]32)C1 | -8 | -3 | 21 | 87* | 44 | -3
CCCCn1c(O)c(C(CC)=Nc2ccc(OCC)cc2)c(=O)[nH]c1=O | 27 | 37 | 18 | 55* | 18 | 9
Cc1sc2ncnc(N3CCC(C(=O)Nc4ccc(C#N)c(Cl)c4)CC3)c2c1C | -1 | 10 | 4 | 57* | 19 | -15
CC[C@H](C)/C=C(C)/C=C/C1=CC2=C(Cl)C(=O)[C@](C)(OC(C)=O)C(=O)C2=CO1 | 18 | 21 | 34 | x | -6 | 105*
CCCCCCC(=O)N/N=C/c1c(O)n(CCc2ccccc2)c(=O)[nH]c1=O | 5 | -11 | -1 | 86* | 17 | 10
CCn1nc(-c2cccs2)nc2c(=O)n(C)c(=O)nc1-2 | x | x | x | x | x | 108*
SMILES | tim10-1 inh | TIM10 inh | tim23-1 inh | SKKanGAS inh | NALP3 yeast inh | PfHsp90 yeast 2
CCCc1cc(=O)oc2cc(OCC(=O)N3CCC(C(=O)O)(c4ccccc4)CC3)ccc12 | 1 | -1 | 1 | 4 | 6 | 5
CC(C)(C)C(O)C(Oc1ccc(Cl)cc1)n1cncn1 (configuration not stated) | -68 | -85 | -201 | 3 | 5 | 102*
COC(=O)C1=C(c2ccc(F)cc2OCc2ccccc2)C[C@@H]2CC[C@H]1N2C(=O)N1CCCC1 | 7 | 4 | 37 | x | 4 | 5
COc1ccc(-n2c(/C=C/c3ccc(O)c(OC)c3)nc3ccccc3c2=O)cc1 | 5 | 1 | 43 | 91* | 24 | -16
Cc1ccccc1OCCCn1cc(C(=O)C(=O)N2CCOCC2)c2ccccc21 | 21 | 37 | 13 | 0 | 2 | x
Clc1ccc(COC(Cn2ccnc2)c2ccc(Cl)cc2Cl)c(Cl)c1 (configuration not stated) | -7 | -66 | 36 | 108* | 24 | 81*
CC(=NNC(=S)N1CC2CCC(CC2)C1)c1nccs1 | x | x | x | x | x | 121*
CCOc1ccc(-n2c(-c3cccs3)nc3ccccc3c2=O)cc1 | -2 | 9 | -4 | 2 | 3 | -9
O=C(N/N=C/c1c(O)n(CCc2ccc(F)cc2)c(=O)[nH]c1=O)c1ccccc1 | 18 | 13 | -5 | 44 | 10 | x
O=C(N/N=C/c1c(O)n(Cc2ccc(F)cc2)c(=O)[nH]c1=O)c1ccccc1O | 9 | -33 | 1 | 97* | 19 | -5
COC(=O)C1C2c3ccccc3C(c3ccccc32)C1(C)C(=O)OC (configuration not stated) | x | x | x | x | x | -10
COc1ccc(-n2c(/C=C/c3ccc(O)cc3)nc3ccccc3c2=O)cc1 | 32 | 28 | 30 | 18 | 14 | -10
O=c1c2ccccc2nc(-c2ccc(-c3ccccc3)cc2)n1-c1ccncc1 | -17 | -69 | -66 | 3 | 20 | 107*
O=c1ccc2cc(O[C@@H]3O[C@H](CO)[C@@H](O)[C@H](O)[C@H]3O)c(O)cc2o1 | x | x | x | x | x | -3
CCC1(CC)C(=O)NC(=O)N(c2ccccc2)C1=O | x | x | x | x | x | 18
O=C(O)[C@H]1NC[C@H]2C[C@H]21 | 9 | -10 | 6 | 11 | 16 | -6
O=C1C=CC(=O)C2C1C1(Cl)C(Cl)=C(Cl)C2(Cl)C1(Cl)Cl (configuration not stated) | x | x | x | x | x | 92*
CC1C(=O)OC2CCN3CC4OC4(COC(=O)C(C)(O)C1(C)O)C23 (configuration not stated) | x | x | x | x | x | 0
CCCCn1c(O)c(C(CC)=NCc2cc(OC)cc(OC)c2)c(=O)[nH]c1=O | 20 | 13 | 18 | -2 | 14 | 7
Cc1cccc(N=C2c3cc([N+](=O)[O-])ccc3-c3c2cc([N+](=O)[O-])cc3[N+](=O)[O-])c1 | x | x | x | x | x | 107*

Assay outcomes: PubChem BioAssay, several laboratories
